High-throughput results (PubChem BioAssay)
SW480 rereplic – inducers of DNA re-replication in SW480 colon cancer cells | SW480 DNA re-replication, Hoechst DNA content imaging, 48 h | Potency, µM (doses to about 46.1 µM), actives largely listed as activators | actives 1.8% (n = 340,000); further: nearly all actives have a fitted effect of over 55% in size
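Image-based DNA-content assay: after two days of treatment, nuclei were labelled with the DNA dye Hoechst and imaged, and hits were compounds raising the count of nuclei showing high fluorescence intensity.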
RGS4 inh – inhibitors of human regulator of G protein signaling 4 | Transcreener GDP fluorescence polarization, RGS4-accelerated GTP hydrolysis | Potency, µM (series often up to 114 µM), usual class: inhibitors | actives 0.039% (n = 390,000); further: nearly all actives have a fitted effect of over 75% in size
Target sequence (P49798 whole entry, looked up): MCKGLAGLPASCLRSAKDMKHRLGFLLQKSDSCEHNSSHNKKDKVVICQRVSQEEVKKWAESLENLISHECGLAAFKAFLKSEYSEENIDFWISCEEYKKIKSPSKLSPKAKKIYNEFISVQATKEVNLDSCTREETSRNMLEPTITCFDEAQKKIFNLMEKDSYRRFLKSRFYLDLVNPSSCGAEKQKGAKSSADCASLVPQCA
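MLSMR compounds (23 nl, pin-transferred) preincubated 10 min at room temperature with a 500nM (2x) first reagent, then RGS4 at 900nM (2x) plus Transcreener GDP mix added; fluorescence polarization (620/688 nm) read before and after 90 min at 30 °C.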
MCF10A rerep – induces DNA re-replication in MCF 10a normal breast cells | MCF 10A DNA re-replication, Hoechst nuclear intensity, 48 h | Potency, µM (top dose mostly 46.1 µM), actives largely listed as activators | actives 2.9% (n = 350,000); further: nearly all actives have a fitted effect of over 50% in size
KB-3-1 tox – KB-3-1 parental cell cytotoxicity. Potency, µM (series often up to 46.1 µM), hits mostly cytotoxic. AID 1347075. KB-3-1 viability, CellTiter-Glo ATP luminescence, 72 h. actives 1.4% (n = 400,000); further: nearly all actives have a fitted effect of over 60% in size
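Here the drug-naive KB-3-1 line serves as comparator for MDR sub-line selectivity; cells received compound titrations, 72 h at 37 °C, then CellTiter-Glo readout.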
TSG101-PTAP inh – blocks PTAP/TSG101 interaction to inhibit HIV-1 budding | Q99816 | Fluorescence polarization, FITC-PTAP peptide / Tsg101 binding | Potency, µM (top dose mostly 115 µM), actives largely listed as inhibitors | 340,000 tested, under 10 active | AID 493005; active means well fitted inhibition curve with a large enough effect in the main read-out, with a control signal flat, not every such curve was filed as active; inconclusive means small, poorly fitted or top-dose-only effect, or effect the other way, or a change in a side signal; inactive means no such curve, though single readings can be large or run the other way
Target sequence (Q99816 whole entry, looked up): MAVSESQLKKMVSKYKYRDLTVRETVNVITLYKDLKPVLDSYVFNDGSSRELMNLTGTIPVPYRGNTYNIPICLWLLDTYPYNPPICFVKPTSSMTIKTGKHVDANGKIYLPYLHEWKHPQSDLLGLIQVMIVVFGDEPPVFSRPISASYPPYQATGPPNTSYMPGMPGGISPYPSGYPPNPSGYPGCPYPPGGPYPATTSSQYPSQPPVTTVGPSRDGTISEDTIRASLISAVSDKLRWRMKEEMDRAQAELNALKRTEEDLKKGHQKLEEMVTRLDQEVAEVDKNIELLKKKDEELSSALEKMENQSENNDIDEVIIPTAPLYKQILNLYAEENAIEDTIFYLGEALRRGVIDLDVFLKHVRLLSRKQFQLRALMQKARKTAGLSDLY
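Tsg101 binding domain (10 uM final) was mixed with compound and a FITC-labeled PTAP peptide (50 nM final) in HEPES pH 7.5 buffer with NaCl, Tween 20, EDTA and TCEP; fluorescence polarization was read after 20 min at r.t.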
KB-V1 MDR tox – kills drug-selected multidrug resistant KB-V1 cells. KB-V1 MDR cells viability, CellTiter-Glo, 72 h. Potency, µM (top dose mostly 46.1 µM), hits mostly cytotoxic. actives 3.4% (n = 400,000). AID 1347076; further: nearly all actives have a fitted effect of over 60% in size
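Luminescent ATP read-out (CellTiter-Glo, 10 min) measures survival of drug-selected KB-V1 MDR cells after 72 h, 37 degrees C compound exposure. Medium: phenol-red-free DMEM, 10% FBS. Values from fitted concentration-response curves.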
Hits are given with their value; . = inactive; ? = inconclusive; / = no result given; [ ] = dose if it differs, or a comment. Hits are enriched below; roughly 6.6% of the tested compounds scored in any of these assays. Unless noted, the call rests on the fitted dose curve; in most records, active means well fitted curve in the direction sought with a large enough effect; inconclusive means small, poorly fitted or top-dose-only effect, or another doubt; inactive means no such curve, though single readings can be large; an effect the other way counts as inactive or inconclusive.

SMILES | SW480 rereplic | RGS4 inh | MCF10A rerep | KB-3-1 tox | TSG101-PTAP inh | KB-V1 MDR tox
Clc1ccc(-c2nnc(-c3ccc(Br)cc3)c(N3CCSCC3)n2)cc1 | . | . | . | . | . | .
Cc1cc(O)c(N=Cc2cc3c(cc2[N+](=O)[O-])OCO3)cc1C | ? | . | 16µM | . | . | .
CSc1nc2ccccc2cc1/C=C(\C#N)c1cccc(C)c1 | ? | .[11.4 µM] | 10.3µM | 14.6µM | . | 14.6µM
C/C(=N\N=C(/N)c1nonc1N)c1ccc2c(c1)OCO2 | . | . | . | 6.5µM | . | 1.5µM
O=C(COC(=O)CC1c2ccccc2CCN1S(=O)(=O)c1ccc(F)cc1)Nc1ccccc1 (centres undefined) | . | . | . | . | . | .
C/C(=N\NC(=O)Cc1ccc(Cl)cc1)c1ccc(F)cc1 | . | . | . | . | . | .
O=C(/C=C/Nc1ccccc1)c1ccc(Cl)cc1Cl | . | . | . | . | . | .
CCOc1ccc(OCC)c(S(=O)(=O)NCCOC23CC4CC(CC(C4)C2)C3)c1 | . | . | ? | ? | . | ?
CCCCC(=O)Nc1nn(CC(C)C)c2nc3ccccc3cc12 | ? | . | ? | . | . | 16µM
Fc1ccc(/C=C/c2ccc3ccccc3n2)cc1 | / | / | / | 12µM | / | .
Cn1c(=O)[nH]c(=O)c2c1nc(CN1CCN(c3cccc(Cl)c3)CC1)n2CCCc1ccccc1 | . | . | . | . | . | .
O=C(CSc1nnc(-c2ccccc2)n1-c1ccc(Cl)cc1)N/N=C/c1ccco1 | . | . | . | . | . | 16µM
N#Cc1nc(-c2ccc(OCc3ccc(Cl)cc3)cc2)oc1N1CCCCCC1 | / | . | / | . | / | .
C[C@@H]1C(=O)N(S(=O)(=O)c2ccc([N+](=O)[O-])cc2)[C@H]1c1ccc(F)cc1 | / | . | / | / | / | /
COc1cc(/C=C/c2ccc3ccccc3n2)cc(OC)c1OC | / | / | / | 2.6µM | / | ?
CC(C)Sc1ncc(Cl)c(C(=O)Nc2ccc(S(=O)(=O)N3CCCCC3)cc2)n1 | / | . | / | . | / | .
CC1(C)Cc2c(C#N)c(N3CCN(C(=O)c4ccccc4Cl)CC3)nc(-c3ccco3)c2CS1 | 9.2µM | ? | 5.8µM | . | . | .
COc1ccc(N2C3=C(C(=O)CC(C)(C)C3)C(c3ccccc3OC)C3=C2CC(C)(C)CC3=O)cc1 | 18µM | . | 16µM | . | . | ?
CCCCCCCCCCOC(=O)Cn1c(COc2ccccc2OC)[n+](C)c2ccccc21 | ? | . | 5.8µM | ? | . | .
COc1cc(-c2ccc(N=Nc3ccc4c(S(=O)(=O)O)cc(S(=O)(=O)O)c(N)c4c3O)c(OC)c2)ccc1N=Nc1ccc2c(S(=O)(=O)O)cc(S(=O)(=O)O)c(N)c2c1O | / | . | / | / | / | /
COc1cc(NC(=O)CCNS(=O)(=O)c2ccc3c(c2)CCN3C(=O)C2CC2)cc(OC)c1 | / | . | / | . | / | .
CN1CCN(c2ccccc2NC(=O)Cn2ncc3c([nH]c4ccccc43)c2=O)CC1 | ? | . | . | . | . | .
O=C(NCc1ccccc1Br)C1CCCN(C(=O)N2CCOc3ccccc32)C1 (centres undefined) | / | . | / | . | / | .
Clc1c(-c2ccccc2)nnn1-c1ccccc1 | . | . | . | . | . | .
NC(=O)N/N=C/c1c(Sc2nnnn2-c2ccccc2)nc2ccccn2c1=O | 7.3µM | . | 15µM | ? | . | .
SMILES | SW480 rereplic | RGS4 inh | MCF10A rerep | KB-3-1 tox | TSG101-PTAP inh | KB-V1 MDR tox
CCc1cc(=O)oc2cc3occ(-c4ccc(OC)c(F)c4)c3cc12 | ? | ? | 2.3µM | 18µM | . | 1.6µM
COc1ccc(Nc2ncnc3c2nc2n3CCCC2)cc1Cl | / | . | / | / | / | /
Cn1c(SCC(=O)N2CCOCC2)ncc(C(=O)Nc2ccc(F)cc2)c1=O | / | . | / | / | / | /
CCCCN(Cc1ccccc1)S(=O)(=O)c1ccc2c(c1)CC(C)N2C(=O)CC (centres undefined) | / | . | / | ? | / | .
COc1ccc(S(=O)(=O)N2CCOC23CCN(S(C)(=O)=O)CC3)cc1 | 5.2µM | . | . | . | . | .
Cc1ccc(-c2cc(C(=O)NCc3ccco3)c3ccccc3n2)o1 | . | ? | . | . | . | .
CCOc1ccc(CC(=O)Nc2c(C(=O)c3ccc(F)cc3)oc3ccc(Cl)cc23)cc1OCC | / | . | / | . | / | .
COc1ccc(CNCc2ccc3c(c2)n(C)c(=O)n3C)cc1 | / | . | / | . | / | .
CN1C(C(=O)c2ccccc2)=C(NC(=O)c2ccccc2Br)c2ccccc2S1(=O)=O | / | . | / | / | / | /
O=C(c1ccncc1)c1ccc(N2CCN(C3CC(=O)N(Cc4ccccc4)C3=O)CC2)cc1 (centres undefined) | . | . | ? | ? | . | 16µM
O=c1c(Cc2ccc(Cl)cc2Cl)c(O)ccn1CC(F)(F)F | . | ? | . | . | . | .
NS(=O)(=O)c1cccc(NC(=O)c2cc3ccccc3o2)c1 | 18µM | ? | . | . | . | .
COc1ccc2c(c1)c1ncn(CCN3CCCC3)c(=O)c1n2C | . | . | . | . | . | 8.2µM
Cc1cc(C(=O)CSc2nnc(-c3ccccc3F)o2)c(C)n1Cc1cccs1 | . | . | ? | . | . | ?
Cc1ccccc1NC(=O)CCn1nc(-c2ccccc2)c2ccccc2c1=O | / | . | / | . | / | .
COc1ccc(C(=O)/C=C/c2ccc(N(C)C)cc2)c(OC)c1 | ? | . | 16µM | ? | ? | ?
Clc1ccc(-c2cc3ccccc3[nH]2)cc1 | . | . | . | . | . | .
C/C(=N\NC(=O)c1c[nH]c2ccccc12)c1ccc(C)s1 | . | . | . | . | . | .
COc1cc2c(NC3CCN(C)CC3)nc(N3CCCN(C)CC3)nc2cc1OCC1CCNCC1 | / | / | / | . | / | ?
O=S(=O)(CCSc1nc2ccccc2s1)c1nc2ccccc2s1 | ? | . | ? | ? | . | ?
NC1(C(=O)O)CSSC1 | ? | ? | 10.3µM | ? | . | 6.51µM
CCN1CCc2nc3sc(C(=O)N4CCc5ccccc5C4)c(N)c3cc2C1 | . | . | 18µM | . | . | ?
Cc1ccc(NC(=O)CN2C(=O)COc3ccc(C)cc32)nc1 | . | . | . | . | / | 15µM
COc1ccc(C)cc1NC(=O)CSc1nc2scc(C)c2c(=O)[nH]1 | ? | . | 18.4µM | . | . | .
CCOC(=O)Cc1csc(NC(=O)CSc2nc(N)c3c(C)c(C)sc3n2)n1 | . | . | . | . | . | 8.2µM
CC(=O)c1ccc2c(c1)N(CCCN1CCC(CCO)CC1)c1ccccc1S2 | . | . | . | . | . | ?
COc1ccc(N(C(=O)c2ccco2)C(C(=O)NC2CCCCC2)c2cccs2)cc1OC (centres undefined) | . | . | . | . | . | .
